Here are results for 20 molecules from PubChem BioAssay.

A short description of test [1]: antimalarial activity against Dd2 strain (AID 2302;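 active means growth inhibition above 50% at the single 2 µM test dose, taken to imply half-maximal potency below 2 µM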;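 further: 0% = DMSO untreated growth and 100% = chloroquine plus artemisinin killed control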). To be noted: P. falciparum Dd2 in RBCs, LDH growth readout, 72 h; at 2 µM; hits give high values.
Test [2] in a line: HepG2 cytotoxicity, primary screen, cytotoxicity control for P. falciparum antimalarial project, cell-based, ATP luminescence (AID 2303;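 active means inhibition above 50%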;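 further: 0% = DMSO wells and 100% = digitonin-killed cells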). To be noted: HepG2 viability, 24-48 h, at 10 µM, hits give high values.
Test [3] deals with L-lactate dehydrogenase (Plasmodium falciparum (isolate CDC / Honduras)) (UniProt Q27743). Kind of test: PfLDH activity inhibition – cell lysate, 3D7 strain, counter-screen for P. falciparum growth inhibition project (AID 2304).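 Further: 0% = vehicle and 100% = reference inhibitor.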 To be noted: P. falciparum 3D7 crude extract, LDH APAD/NBT absorbance; at 2 µM; hits give high values.
Test [4] can be described thus: inhibition of 3D7 malaria parasite growth – strain 3D7 (AID 2306).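 Further: 0% = DMSO wells and 100% = chloroquine plus artemisinin control wells.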 To be noted: P. falciparum 3D7 erythrocytic growth, LDH absorbance, 72 h; at 2 µM; hits give high values.
In test [5] the target is Calcium-dependent protein kinase 1 (Plasmodium falciparum (isolate 3D7)) (UniProt P62344). The test is described as follows: PfCDPK1 kinase inhibitors, biochemical, TCAMS library (AID 1159585; cut-off not given, nearly all actives have IC50 up to about 0.98 µM;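 further: inhibitors leave more ATP so luminescence rises with inhibition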). To be noted: recombinant PfCDPK1, Kinase-Glo ATP depletion luminescence. (In general: In Kinase-Glo more light means more ATP remaining.)
Test [6] addresses Plasmodium falciparum protein kinase 6 (PK6, PF3D7_1337100) (UniProt Q8IDW1). Kind of test: PfPK6 kinase inhibitors, biochemical, TCAMS library (AID 1159586). To be noted: recombinant PfPK6, Kinase-Glo ATP depletion luminescence.
For test [7], the target named is Protein kinase 7 (PK7), Plasmodium falciparum 3D7 (PF3D7_0213400) (UniProt Q7YTF7). The test is described as follows: inhibition of Plasmodium PK7 catalytic activity – biochemical, TCAMS antimalarial set, Kinase-Glo luminescence (AID 1159587). To be noted: recombinant PfPK7, Kinase-Glo ATP depletion luminescence.
Test [8] addresses Calcium-dependent protein kinase 4 (Plasmodium falciparum (isolate 3D7)) (UniProt Q8IBS5). Kind of test: PfCDPK4 kinase inhibitors, biochemical, TCAMS library (AID 1159588; cut-off not given, nearly all actives have IC50 up to about 0.91 µM). To be noted: recombinant PfCDPK4, Kinase-Glo ATP depletion luminescence.

SMILES strings stand for the structures. Unmarked numbers belong to inactive results. For some of these results: Measured potencies and affinities stand elsewhere. Activity calls are given as the source filed them. Unless noted, how the calls were made is not given here.

Calcium-dependent protein kinase 4 (Plasmodium falciparum (isolate 3D7)), sequence (Q8IBS5 whole entry, looked up): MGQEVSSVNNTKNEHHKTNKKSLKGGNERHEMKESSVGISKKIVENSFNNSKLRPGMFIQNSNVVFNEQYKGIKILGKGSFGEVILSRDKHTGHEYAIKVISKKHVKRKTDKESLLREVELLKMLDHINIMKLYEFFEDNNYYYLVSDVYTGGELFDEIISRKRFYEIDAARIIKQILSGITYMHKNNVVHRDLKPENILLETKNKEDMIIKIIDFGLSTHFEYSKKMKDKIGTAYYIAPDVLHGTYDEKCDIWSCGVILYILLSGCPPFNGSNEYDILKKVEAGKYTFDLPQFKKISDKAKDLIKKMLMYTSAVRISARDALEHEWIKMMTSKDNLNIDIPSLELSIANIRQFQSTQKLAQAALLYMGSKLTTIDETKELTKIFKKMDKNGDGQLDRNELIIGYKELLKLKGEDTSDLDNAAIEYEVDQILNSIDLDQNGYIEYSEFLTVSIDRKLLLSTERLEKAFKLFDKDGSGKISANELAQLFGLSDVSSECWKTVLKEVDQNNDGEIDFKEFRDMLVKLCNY
L-lactate dehydrogenase (Plasmodium falciparum (isolate CDC / Honduras)), sequence (Q27743 whole entry, looked up): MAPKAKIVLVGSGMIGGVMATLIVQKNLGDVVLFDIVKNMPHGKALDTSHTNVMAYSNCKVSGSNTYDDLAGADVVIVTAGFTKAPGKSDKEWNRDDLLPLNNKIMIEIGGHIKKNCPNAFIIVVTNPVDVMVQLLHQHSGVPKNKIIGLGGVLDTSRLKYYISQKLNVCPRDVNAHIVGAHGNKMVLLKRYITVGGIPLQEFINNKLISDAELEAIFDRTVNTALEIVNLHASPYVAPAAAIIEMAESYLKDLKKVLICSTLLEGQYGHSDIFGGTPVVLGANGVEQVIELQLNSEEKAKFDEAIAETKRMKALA
Plasmodium falciparum protein kinase 6 (PK6, PF3D7_1337100), sequence (Q8IDW1 1-305): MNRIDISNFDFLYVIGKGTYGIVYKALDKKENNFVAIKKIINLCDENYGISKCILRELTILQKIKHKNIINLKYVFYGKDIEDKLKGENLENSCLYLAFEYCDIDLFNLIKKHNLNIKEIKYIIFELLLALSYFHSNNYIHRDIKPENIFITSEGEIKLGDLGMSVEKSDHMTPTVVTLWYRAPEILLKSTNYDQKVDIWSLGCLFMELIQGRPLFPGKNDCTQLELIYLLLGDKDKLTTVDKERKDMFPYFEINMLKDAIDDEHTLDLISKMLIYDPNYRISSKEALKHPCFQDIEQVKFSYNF
Calcium-dependent protein kinase 1 (Plasmodium falciparum (isolate 3D7)), sequence (P62344 whole entry, looked up): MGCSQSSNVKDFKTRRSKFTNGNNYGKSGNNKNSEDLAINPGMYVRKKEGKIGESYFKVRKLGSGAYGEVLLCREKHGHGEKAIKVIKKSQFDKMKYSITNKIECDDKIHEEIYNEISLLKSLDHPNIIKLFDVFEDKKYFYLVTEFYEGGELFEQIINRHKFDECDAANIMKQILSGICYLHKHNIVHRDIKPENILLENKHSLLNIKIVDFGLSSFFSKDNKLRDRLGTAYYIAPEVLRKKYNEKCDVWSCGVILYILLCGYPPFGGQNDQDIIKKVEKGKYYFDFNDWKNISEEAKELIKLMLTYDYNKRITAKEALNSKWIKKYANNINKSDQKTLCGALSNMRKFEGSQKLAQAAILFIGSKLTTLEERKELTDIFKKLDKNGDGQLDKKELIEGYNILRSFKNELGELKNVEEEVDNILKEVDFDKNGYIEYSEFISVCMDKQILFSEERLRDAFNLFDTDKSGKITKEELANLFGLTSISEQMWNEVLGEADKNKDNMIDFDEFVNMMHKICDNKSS
Protein kinase 7 (PK7), Plasmodium falciparum 3D7 (PF3D7_0213400), sequence (Q7YTF7 1-343): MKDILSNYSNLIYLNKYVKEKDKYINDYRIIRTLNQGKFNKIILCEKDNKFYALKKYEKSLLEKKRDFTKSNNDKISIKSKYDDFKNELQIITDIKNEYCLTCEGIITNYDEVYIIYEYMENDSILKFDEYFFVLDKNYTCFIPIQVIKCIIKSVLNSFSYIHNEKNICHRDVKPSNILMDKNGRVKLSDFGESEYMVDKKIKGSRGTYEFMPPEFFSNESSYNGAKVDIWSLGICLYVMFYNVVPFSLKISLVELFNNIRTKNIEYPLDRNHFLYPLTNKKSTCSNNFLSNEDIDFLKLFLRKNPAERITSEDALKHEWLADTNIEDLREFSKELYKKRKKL

A word on the inhibition: it is the drop in the measured response relative to a control, in per cent. For `Cc1ccc(S(=O)(=O)N2CCN(C(=O)c3cc(-c4ccccc4)n[nH]3)CC2)cc1`, the values for the growth inhibition in test [1] and in test [4] were 88% (active) and 91% (active), respectively. Also, the inhibition in test [2] was -8%; in test [3], -7%. In addition, the outcome in test [5], in test [6], in test [7] and in test [8] was inactive.
As to `COc1ccccc1-c1cccc(CNC2CCN(CC3Cn4c(=O)ccc5ccc(F)c3c54)CC2)c1` (stereo not given), the growth inhibition is -1% in test [1] and 91% (active) in test [4]. The inhibition is 30% in test [2] and 3% in test [3]. For the same molecule, the result in test [5], in test [6], in test [7] and in test [8] was inactive.
For the molecule `CCN(CC)CC(O)CNc1c2ccc([N+](=O)[O-])cc2nc2cc(OC)c(OC)cc12` (stereo not given), the growth inhibition in test [1] and in test [4] was 100% (active) throughout. The figures for the inhibition in test [2] and in test [3] were 78% (active) and -4%, respectively. Further, the outcome in test [5], in test [6], in test [7] and in test [8] was inactive.
As to `CN1CCCc2ccc(NC(=O)c3cnc(-c4ccccc4)cn3)cc21`, the growth inhibition was 82% (active) in test [1] and 87% (active) in test [4]. Further, the inhibition in test [2] was 24%; in test [3] it was 2%. For the same molecule, the outcome in test [5], in test [6], in test [7] and in test [8] was inactive.
Take `N#Cc1cccc(C(=O)NC2CCN(c3ccnc(Nc4ccc(F)cc4)n3)C2)c1` (stereo not given): the growth inhibition in test [1] is 91% (active); in test [4], 98% (active). For the same molecule, the results for the inhibition in test [2] and in test [3] were 4% and -8%, respectively. Further, the result in test [5], in test [6], in test [7] and in test [8] was inactive.
Regarding `COc1cc2c(cc1OC)CC(NCc1ccc(-c3ccc4nc[nH]c4c3)cc1)C2`, the growth inhibition in test [1] was 92% (active); in test [4] it was 97% (active). The inhibition in test [2] is 40%; in test [3], 0%. Also, the outcome in test [5], in test [6], in test [7] and in test [8] was inactive.
On to `COc1ccc(CNCc2cccc(-c3ccc(-c4nc5ccccc5[nH]4)cc3)c2)cc1`, for which the values for the growth inhibition in test [1] and in test [4] were 60% (active) and 101% (active), respectively. Besides, the results for the inhibition in test [2] and in test [3] were 22% and 2%, respectively. The outcome in test [5], in test [6], in test [7] and in test [8] was inactive.
On to `COc1ccc2c(NN=Cc3ccncc3)cc(C)nc2c1`, for which the results for the growth inhibition in test [1] and in test [4] were 95% (active) and 99% (active), respectively. The inhibition in test [2] and in test [3] was -4% each time. Besides, the outcome in test [5], in test [6], in test [7] and in test [8] was inactive.
With `CCNC(=O)Nc1cccc(-c2cccc(-c3nc4ccc(C(F)(F)F)cc4[nH]3)c2)c1`, the growth inhibition is 32% in test [1] and 91% (active) in test [4]. Further, the inhibition in test [2] was 50% (active); in test [3] it was 2%. The result in test [5], in test [6], in test [7] and in test [8] was inactive.
As for `CC(C)Oc1ccc(N2CCN(CCCCNC(=O)c3ccc(NC(=O)c4ccc(Cl)cc4)cc3)CC2)c(OC(C)C)c1`, the growth inhibition in test [1] is 85% (active); in test [4], 102% (active). Moreover, the values for the inhibition in test [2] and in test [3] were 31% and 1%, respectively. The result in test [5], in test [6], in test [7] and in test [8] was inactive.
On to `CN(Cc1cccc(O)c1)C1CCN(c2cc(NC(=O)c3ccc(F)cc3)ccn2)C1` (stereo not given), for which the growth inhibition was 6% in test [1] and 91% (active) in test [4]. Besides, the inhibition in test [2] and in test [3] was 5% throughout. For the same molecule, the outcome in test [5], in test [6], in test [7] and in test [8] was inactive.
`c1ccc2[nH]c(-c3ccc(-c4ccc(CN5CCC(N6CCCCC6)CC5)cc4)s3)nc2c1`: the growth inhibition in test [1] is 100% (active); in test [4], 99% (active). Moreover, the inhibition is 26% in test [2] and -5% in test [3]. Also, the outcome in test [5], in test [6], in test [7] and in test [8] was inactive.
On to `O=C(Nc1cccc(-c2nn3ccccc3c2-c2ccnc(Nc3cccc(N4CCCC4=O)c3)n2)c1)c1cc(F)ccc1F`, for which the growth inhibition is 51% (active) in test [1] and 99% (active) in test [4]. Moreover, the inhibition is 59% (active) in test [2] and 3% in test [3]. The outcome in test [5], in test [6], in test [7] and in test [8] was inactive.
`CC(C)CC(NC(=O)c1cc2ccccc2s1)C(=O)N1CCCCCC1c1ccc(C(C)(C)C)cc1` (stereo not given): the growth inhibition in test [1] is 39%; in test [4], 91% (active). In addition, the values for the inhibition in test [2] and in test [3] were 23% and -2%, respectively. The outcome in test [5], in test [6], in test [7] and in test [8] was inactive.
As to `Cc1cccc2[nH]c(-c3ccc(-c4cccc(CN5CCN(CCO)CC5)c4)cc3)nc12`, the growth inhibition was 55% (active) in test [1] and 100% (active) in test [4]. The values for the inhibition in test [2] and in test [3] were 20% and -3%, respectively. The outcome in test [5], in test [6], in test [7] and in test [8] was inactive.
On to `Cc1nc(-c2nc(NCCc3ccncc3)ncc2-c2ccsc2)sc1C`, for which the growth inhibition in test [1] was 87% (active); in test [4], 92% (active). For the same molecule, the inhibition in test [2] was 10%; in test [3], -1%. Besides, the result in test [5], in test [6], in test [7] and in test [8] was inactive.
`CCOC(=O)c1ccc(N2CCN(CCCNC(=O)/C(=C/C=C/c3cc4cc(Cl)c(Cl)cc4[nH]3)OC)CC2)cc1`: the figures for the growth inhibition in test [1] and in test [4] were 72% (active) and 93% (active), respectively. Further, the results for the inhibition in test [2] and in test [3] were 39% and 4%, respectively. The result in test [5], in test [6], in test [7] and in test [8] was inactive.
Turning to `Cc1ccc(CNC(=O)c2cnc(N3CCN(c4ccncc4)CC3)c(Cl)c2)cc1`, the growth inhibition in test [1] was 6%; in test [4] it was 92% (active). For the same molecule, the inhibition in test [2] is 27%; in test [3] it was -3%. For the same molecule, the outcome in test [5], in test [6], in test [7] and in test [8] was inactive.
As for `COc1ccc2ncn(-c3ccc(C(N)=O)c(OCc4ccccc4C(F)(F)F)c3)c2c1`, the growth inhibition was 100% (active) in test [1] and 98% (active) in test [4]. Moreover, the inhibition is 18% in test [2] and 3% in test [3]. Moreover, the outcome in test [5], in test [6], in test [7] and in test [8] was inactive.
For `Nc1cccc(CNCc2cccc(-c3ccc(-c4nc5ccccc5[nH]4)s3)c2)c1`, the growth inhibition is 90% (active) in test [1] and 101% (active) in test [4]. For the same molecule, the inhibition was 8% in test [2] and -1% in test [3]. Also, the result in test [5], in test [6], in test [7] and in test [8] was inactive.
